This passage reports binding signal results from paper PMC7862700, “An all-to-all approach to the identification of sequence-specific readers for epigenetic DNA modifications on cytosine”.

Sequence of CRX (O43186 whole entry): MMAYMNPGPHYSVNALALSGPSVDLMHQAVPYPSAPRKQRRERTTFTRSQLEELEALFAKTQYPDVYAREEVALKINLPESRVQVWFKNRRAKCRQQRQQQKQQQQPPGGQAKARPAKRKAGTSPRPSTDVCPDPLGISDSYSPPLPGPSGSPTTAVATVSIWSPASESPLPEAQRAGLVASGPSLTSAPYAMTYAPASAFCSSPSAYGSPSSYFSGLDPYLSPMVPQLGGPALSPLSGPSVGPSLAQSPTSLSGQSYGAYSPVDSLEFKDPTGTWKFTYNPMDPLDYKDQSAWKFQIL

The target of one test is T1, ETV2 (Homo sapiens, UniProt O00321 1-342).
T1 sequence: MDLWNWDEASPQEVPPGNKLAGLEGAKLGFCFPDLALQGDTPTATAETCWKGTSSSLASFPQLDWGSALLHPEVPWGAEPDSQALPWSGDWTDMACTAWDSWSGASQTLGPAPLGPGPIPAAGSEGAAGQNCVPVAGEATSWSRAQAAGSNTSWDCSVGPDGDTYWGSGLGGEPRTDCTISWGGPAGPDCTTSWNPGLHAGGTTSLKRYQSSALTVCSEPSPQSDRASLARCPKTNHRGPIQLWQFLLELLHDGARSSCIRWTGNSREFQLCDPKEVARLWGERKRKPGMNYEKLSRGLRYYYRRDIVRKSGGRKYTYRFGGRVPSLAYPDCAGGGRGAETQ
The test is described as follows: DAPPL (digital affinity profiling via proximity ligation, sequencing); 10 mM Tris-HCl pH 7.5, 50 mM NaCl, 1 mM DTT, 4% glycerol, room temperature, 30 min; GST-TFs on glutathione beads, 16-mer random dsDNA library, 0.1% formaldehyde crosslink after washing; high values mean tight binding. The conditions noted are these: protein: recombinant; tags: N-terminal GST; dsDNA, one strand shown. In outline: (§1)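 Binding signal is defined as a hexamer's read frequency for one factor over its frequency for the tag-only sample. To obtain reads, GST-fused human transcription factors were expressed in yeast, captured on glutathione beads, barcoded with DNA and pooled with that sample. Pools met 200 nmole of a 16-mer random double-stranded DNA library in Tris/NaCl/DTT/glycerol buffer for 30 min at room temperature before washing, 0.1% formaldehyde crosslinking, proximity ligation (BsaI/T4 ligase, 1 h, 37 °C), PCR and Illumina NextSeq500 sequencing.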
For the sequence TTTAGA, the binding signal is 1.12 fold enrichment (6-mer frequency, TF over GST control).

For TTAGAG, the binding signal was 1.01 fold enrichment (6-mer frequency, TF over GST control).

As for ACGCGA, the binding signal is 1.02 fold enrichment (6-mer frequency, TF over GST control).

Turning to ATCAAG, the binding signal is 1.17 fold enrichment (6-mer frequency, TF over GST control).

On to AGATCA, for which the binding signal was 1.03 fold enrichment (6-mer frequency, TF over GST control).

The target of a further test is T2, ELF3 (Homo sapiens, UniProt P78545 1-371).
T2 sequence: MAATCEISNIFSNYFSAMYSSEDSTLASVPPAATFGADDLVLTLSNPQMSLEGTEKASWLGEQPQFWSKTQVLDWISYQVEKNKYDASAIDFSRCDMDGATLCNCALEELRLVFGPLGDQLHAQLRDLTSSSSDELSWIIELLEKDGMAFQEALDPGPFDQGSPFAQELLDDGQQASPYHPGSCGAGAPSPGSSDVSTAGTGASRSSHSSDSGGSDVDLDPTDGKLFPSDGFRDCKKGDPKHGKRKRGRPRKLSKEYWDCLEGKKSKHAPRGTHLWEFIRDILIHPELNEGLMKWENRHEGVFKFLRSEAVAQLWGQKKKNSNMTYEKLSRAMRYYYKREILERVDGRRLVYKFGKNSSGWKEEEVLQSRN
The description is as above. The conditions noted are these: protein: recombinant; tags: N-terminal GST; dsDNA, one strand shown. In outline: as §1
Regarding TTAGGA, the binding signal is 1.02 fold enrichment (6-mer frequency, TF over GST control).

Consider GGTTAA, for which the binding signal was 1.03 fold enrichment (6-mer frequency, TF over GST control).

As for TACGAG, the binding signal is 1.02 fold enrichment (6-mer frequency, TF over GST control).

Regarding AGCATA, the binding signal was 1.01 fold enrichment (6-mer frequency, TF over GST control).

With GCGATT, the binding signal is 1.04 fold enrichment (6-mer frequency, TF over GST control).

As to CGGATT, the binding signal is 1.01 fold enrichment (6-mer frequency, TF over GST control).

Turning to AGAATG, the binding signal was 1.05 fold enrichment (6-mer frequency, TF over GST control).

As to GTAGAA, the binding signal is 1.06 fold enrichment (6-mer frequency, TF over GST control).

The next test has as its target CRX (Homo sapiens, UniProt O43186 1-299). Described as above. As to conditions: protein: recombinant; tags: N-terminal GST; dsDNA, one strand shown. In outline: as §1
As for ACCAGA, the binding signal is 1.06 fold enrichment (6-mer frequency, TF over GST control).

AGATTG: the binding signal is 1.06 fold enrichment (6-mer frequency, TF over GST control).

Consider TTAGGA, for which the binding signal was 1.77 fold enrichment (6-mer frequency, TF over GST control).

With AGGGAT, the binding signal was 1.49 fold enrichment (6-mer frequency, TF over GST control).

Turning to GGTTAA, the binding signal was 1.31 fold enrichment (6-mer frequency, TF over GST control).

Regarding TACGAG, the binding signal is 1.05 fold enrichment (6-mer frequency, TF over GST control).

As to CAGATA, the binding signal is 1.17 fold enrichment (6-mer frequency, TF over GST control).

For the sequence GATTAG, the binding signal was 3.62 fold enrichment (6-mer frequency, TF over GST control).

As to AGAATC, the binding signal was 1.21 fold enrichment (6-mer frequency, TF over GST control).

As for CAGATC, the binding signal was 1.13 fold enrichment (6-mer frequency, TF over GST control).

As to GCATTA, the binding signal was 1.64 fold enrichment (6-mer frequency, TF over GST control).

In the case of GGGATT, the binding signal was 2.71 fold enrichment (6-mer frequency, TF over GST control).

Turning to AGACTA, the binding signal was 1.02 fold enrichment (6-mer frequency, TF over GST control).

As to TAAGAC, the binding signal is 1.72 fold enrichment (6-mer frequency, TF over GST control).

For TAAGAG, the binding signal is 1.46 fold enrichment (6-mer frequency, TF over GST control).

As for GCGATT, the binding signal is 1.51 fold enrichment (6-mer frequency, TF over GST control).

As for CGAGAT, the binding signal was 1.27 fold enrichment (6-mer frequency, TF over GST control).

AATCGT: the binding signal is 1.15 fold enrichment (6-mer frequency, TF over GST control).

For GGCTTT, the binding signal was 1.47 fold enrichment (6-mer frequency, TF over GST control).

On to TCGTAA, for which the binding signal was 1.15 fold enrichment (6-mer frequency, TF over GST control).

Regarding CGGATT, the binding signal was 2.48 fold enrichment (6-mer frequency, TF over GST control).

As to AGAATG, the binding signal was 1.09 fold enrichment (6-mer frequency, TF over GST control).

In the case of TTCAGA, the binding signal was 1.03 fold enrichment (6-mer frequency, TF over GST control).

On to TCGAGA, for which the binding signal was 1.01 fold enrichment (6-mer frequency, TF over GST control).

With TCAAGA, the binding signal was 1.03 fold enrichment (6-mer frequency, TF over GST control).

As to TTTAGA, the binding signal was 1.59 fold enrichment (6-mer frequency, TF over GST control).

As for TTAGAG, the binding signal is 1.77 fold enrichment (6-mer frequency, TF over GST control).

GGATAA: the binding signal is 1.75 fold enrichment (6-mer frequency, TF over GST control).

As for TAGAGA, the binding signal was 1.15 fold enrichment (6-mer frequency, TF over GST control).

With AGAAAG, the binding signal was 1.01 fold enrichment (6-mer frequency, TF over GST control).

ATCAAG: the binding signal was 1.19 fold enrichment (6-mer frequency, TF over GST control).

In the case of AGATCA, the binding signal is 1.31 fold enrichment (6-mer frequency, TF over GST control).

The next test has as its target T3, ETV3L (Homo sapiens, UniProt Q6ZN32 1-361).
T3 sequence: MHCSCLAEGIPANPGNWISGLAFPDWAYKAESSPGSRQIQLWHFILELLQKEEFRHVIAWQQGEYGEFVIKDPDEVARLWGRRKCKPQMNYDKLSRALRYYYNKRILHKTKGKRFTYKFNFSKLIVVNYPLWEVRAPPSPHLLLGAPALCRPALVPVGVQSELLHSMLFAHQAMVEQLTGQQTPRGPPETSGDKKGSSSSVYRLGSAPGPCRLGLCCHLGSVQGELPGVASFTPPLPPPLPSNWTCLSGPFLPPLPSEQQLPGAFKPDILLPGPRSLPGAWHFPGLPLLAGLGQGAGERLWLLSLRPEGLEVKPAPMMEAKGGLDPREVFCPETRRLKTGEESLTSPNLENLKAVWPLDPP
The test is described as above. The conditions noted are these: protein: recombinant; tags: N-terminal GST; dsDNA, one strand shown. In outline:
as §1
Turning to GGCTTT, the binding signal is 1.03 fold enrichment (6-mer frequency, TF over GST control).

Consider GAATGG, for which the binding signal was 1.01 fold enrichment (6-mer frequency, TF over GST control).

In the case of TCGAGT, the binding signal was 1.06 fold enrichment (6-mer frequency, TF over GST control).

On to ATCAAG, for which the binding signal was 1.06 fold enrichment (6-mer frequency, TF over GST control).

The next test addresses T4, SPDEF (Homo sapiens, UniProt O95238 1-335).
T4 sequence: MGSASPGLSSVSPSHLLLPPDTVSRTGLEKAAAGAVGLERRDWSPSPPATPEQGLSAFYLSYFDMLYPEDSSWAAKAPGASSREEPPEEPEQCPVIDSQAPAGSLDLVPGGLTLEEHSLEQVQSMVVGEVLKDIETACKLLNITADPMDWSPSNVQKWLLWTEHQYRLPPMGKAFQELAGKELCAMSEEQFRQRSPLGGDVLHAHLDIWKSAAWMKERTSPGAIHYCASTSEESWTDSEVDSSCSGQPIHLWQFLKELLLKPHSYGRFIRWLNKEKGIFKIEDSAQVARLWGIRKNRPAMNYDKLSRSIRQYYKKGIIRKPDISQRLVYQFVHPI
The description is as above. The conditions noted are these: protein: recombinant; tags: N-terminal GST; dsDNA, one strand shown. In outline: as §1
On to CGTCGA, for which the binding signal was 1.02 fold enrichment (6-mer frequency, TF over GST control).

CAGATC: the binding signal is 1.07 fold enrichment (6-mer frequency, TF over GST control).

Consider GGCTTT, for which the binding signal was 1 fold enrichment (6-mer frequency, TF over GST control).

In the case of CGGATT, the binding signal is 1.42 fold enrichment (6-mer frequency, TF over GST control).

Regarding TTCAGA, the binding signal was 1.01 fold enrichment (6-mer frequency, TF over GST control).

As to ATCAAG, the binding signal was 1.01 fold enrichment (6-mer frequency, TF over GST control).

Another test concerns the target T5, ETV7 (Homo sapiens, UniProt Q9Y603 1-341).
T5 sequence: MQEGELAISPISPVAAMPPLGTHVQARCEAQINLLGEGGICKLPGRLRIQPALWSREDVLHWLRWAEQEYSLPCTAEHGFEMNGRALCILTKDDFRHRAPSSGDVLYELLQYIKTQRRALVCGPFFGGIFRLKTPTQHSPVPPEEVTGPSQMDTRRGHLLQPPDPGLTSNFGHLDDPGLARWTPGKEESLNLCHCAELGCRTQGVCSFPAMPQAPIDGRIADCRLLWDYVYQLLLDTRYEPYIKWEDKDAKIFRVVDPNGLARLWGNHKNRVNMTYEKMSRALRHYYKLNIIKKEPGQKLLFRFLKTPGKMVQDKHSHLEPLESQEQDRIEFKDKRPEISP
The description is as above. As to conditions: protein: recombinant; tags: N-terminal GST; dsDNA, one strand shown. In outline:
as §1
On to AGCATA, for which the binding signal is 1.01 fold enrichment (6-mer frequency, TF over GST control).

Consider GGCTTT, for which the binding signal was 1.16 fold enrichment (6-mer frequency, TF over GST control).

With TTTAGA, the binding signal was 1.05 fold enrichment (6-mer frequency, TF over GST control).

The target in another test is ETV6 (Homo sapiens, UniProt P41212 1-452). The test is described as above. As to conditions: protein: recombinant; tags: N-terminal GST; dsDNA, one strand shown. In outline: as §1
Sequence of ETV6 (P41212 whole entry): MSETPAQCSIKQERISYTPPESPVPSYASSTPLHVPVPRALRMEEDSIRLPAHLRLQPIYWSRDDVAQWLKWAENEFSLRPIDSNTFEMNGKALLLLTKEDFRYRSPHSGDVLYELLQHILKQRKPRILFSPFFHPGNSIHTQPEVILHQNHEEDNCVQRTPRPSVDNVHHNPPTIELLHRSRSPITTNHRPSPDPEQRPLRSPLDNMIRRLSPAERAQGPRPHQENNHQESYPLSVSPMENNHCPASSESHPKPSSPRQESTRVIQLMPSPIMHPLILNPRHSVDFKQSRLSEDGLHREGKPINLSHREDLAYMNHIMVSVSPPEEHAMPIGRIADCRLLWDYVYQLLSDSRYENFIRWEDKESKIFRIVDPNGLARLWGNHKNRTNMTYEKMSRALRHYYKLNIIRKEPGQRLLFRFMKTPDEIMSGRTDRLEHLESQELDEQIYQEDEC
TTAGGA: the binding signal is 1 fold enrichment (6-mer frequency, TF over GST control).

As for GGCTTT, the binding signal was 1.06 fold enrichment (6-mer frequency, TF over GST control).

On to GAATGG, for which the binding signal was 1.04 fold enrichment (6-mer frequency, TF over GST control).

As to TTTAGA, the binding signal is 1.04 fold enrichment (6-mer frequency, TF over GST control).
